The values that follow come from PubChem BioAssay AID743263 (The Scripps Research Institute Molecular Screening Center, 2014).

About 250 (23%) of roughly 1,100 compounds were called active. Not all results are given here. A number with no mark means an inactive call. Rule as the data show it: active = inhibition above about 25%; inactive = the rest.

The target in this assay is Tyrosyl-DNA phosphodiesterase 2 (Homo sapiens) (UniProt O95551). In words: blockers of TDP2 phosphodiesterase activity – biochemical, epi absorbance, recombinant enzyme, confirmation (AID 743263).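 Also: 0% = vehicle with enzyme and 100% = no enzyme buffer only.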 As to conditions: recombinant human TDP2, absorbance read-out; at 12.8 µM; stronger effect = higher value.
Sequence of Tyrosyl-DNA phosphodiesterase 2 (Homo sapiens) (O95551 whole entry, looked up): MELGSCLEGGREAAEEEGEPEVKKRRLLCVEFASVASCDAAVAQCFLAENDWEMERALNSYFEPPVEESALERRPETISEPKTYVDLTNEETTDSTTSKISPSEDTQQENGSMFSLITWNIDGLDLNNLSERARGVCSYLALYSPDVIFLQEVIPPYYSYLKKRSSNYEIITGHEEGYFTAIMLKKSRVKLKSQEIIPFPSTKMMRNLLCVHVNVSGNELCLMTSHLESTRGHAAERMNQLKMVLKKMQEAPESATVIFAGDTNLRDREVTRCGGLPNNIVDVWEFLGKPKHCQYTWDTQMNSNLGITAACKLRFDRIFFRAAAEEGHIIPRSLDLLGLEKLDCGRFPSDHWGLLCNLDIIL
For orientation: inhibition means the relative decrease from the control value, in per cent. With `CCOC(=O)c1c(C)[nH]c2c1-c1ccccc1C(=O)C2=O`, the inhibition was 84.2% (active).

Consider `O=C(NCc1ccccc1Cl)C(=O)NCC1CCCN1S(=O)(=O)c1cccs1` (stereo not drawn), for which the inhibition is -5.35%.

Take `Oc1ccc(N=Cc2c(O)ccc3ccccc23)cc1`: the inhibition was 52.7% (active).

Regarding `CCN(CC)CCN1C(=O)C2C(C(=O)Nc3ccc(Br)cc3)C3C=CC2(O3)C1C(=O)NC1CCCCC1` (stereo not drawn), the inhibition is -2.2%.

`Cc1ccc(Cl)cc1NC(=O)CN1CCN(S(=O)(=O)N2CCOCC2)CC1`: the inhibition is -8.33%.

Regarding `COC1=C(N2CCOCC2)C(=O)c2ccccc2C1=O`, the inhibition was 30.9% (active).

Turning to `O=Cc1cn(-c2ccccc2)nc1-c1ccccn1`, the inhibition was 2.54%.

For the compound `COc1cc(OC)cc(C(=O)OCC(=O)Nc2sccc2C(N)=O)c1`, the inhibition is -2.14%.

As to `Cc1ccccc1Cn1c2ccccc2c2cnn(CC(=O)NCc3ccco3)c(=O)c21`, the inhibition is -10.2%.

Take `Clc1ccc(C2=CSC3=Nc4cccc5cccc(c45)N23)cc1`: the inhibition is 55% (active).

Take `O=C(COC(=O)Cc1c[nH]c2ccccc12)NCCc1ccccc1`: the inhibition is 4.15%.

With `CCc1ccccc1NC(=S)Nc1cc(OC)c(NC(=O)C(C)C)cc1OC`, the inhibition is 2.01%.

As for `Cc1nn(-c2ccccc2)c2c1C(c1ccc(F)cc1)C(C#N)=C(N)O2` (stereo not drawn), the inhibition was -4.61%.

Regarding `O=S(=O)(Nc1ccc(O)c2ccccc12)c1ccc(OC(F)(F)F)cc1`, the inhibition was 15.5%.

Regarding `O=C1Nc2ccc([N+](=O)[O-])cc2C1=Nc1cccc(CO)c1`, the inhibition was 28.1% (active).

In the case of `CC(=O)c1ccc(S(=O)(=O)N2CCC3(CC2)OCCO3)cc1`, the inhibition is -6.04%.

On to `C=CCn1c(N)c(C(=O)OCC(C)C)c2nc3ccccc3nc21`, for which the inhibition was 9.13%.

With `COc1ccc(-c2csc(Nc3ccc(O)cc3)n2)cc1`, the inhibition is 3.53%.

On to `Cc1cc(C)c(OCCN2CC(C)OC(C)C2)c(Br)c1` (stereo not drawn), for which the inhibition was -5.14%.

For `CCOC(=O)c1ccc(NC2Nc3cc(C)nn3S2)cc1` (stereo not drawn), the inhibition is 7.05%.

With `Nc1ccc2nn(-c3ccc(Cl)cc3)nc2c1`, the inhibition was 1.36%.

Turning to `COc1ccc(S(=O)(=O)/N=C2\C=C(NS(=O)(=O)c3ccccc3)C(=O)c3ccccc32)cc1`, the inhibition is 16.7%.

On to `CC(C)Cn1c(N)c(C(=O)NCc2cccs2)c2nc3ccccc3nc21`, for which the inhibition was 10.2%.

With `COCCNC(=O)c1ccc(S(=O)(=O)c2ccc(Cl)cc2)c(NC(C)=O)c1`, the inhibition is 9.19%.

As for `Nc1nc(O)c(CC(=O)O)s1`, the inhibition is 4.54%.

Regarding `Oc1ccc(N=Cc2sc3ccccc3c2Cl)cc1`, the inhibition was 71.6% (active).

In the case of `CCOc1ccc(C(c2c(C)[nH][nH]c2=O)c2c(C)[nH][nH]c2=O)cc1OCC`, the inhibition was 10.8%.

As to `COCCN1C=C2C(=O)C(C)(OC(=O)C3CCCC3)C(=O)C=C2C=C1c1ccsc1` (stereo not drawn), the inhibition is 12.3%.

Take `Cc1ccc(S(=O)(=O)N2CCC(C(=O)NCCC3=CCCCC3)CC2)cc1C`: the inhibition is -3.83%.

For the compound `NC1=CC(=O)C(=O)c2cccnc21`, the inhibition was 65.8% (active).

Take `COc1ccc2c(c1)C(C)=CC(C)(C)N2C(=O)Nc1ccccc1`: the inhibition was 7.25%.

Consider `COc1ccccc1C1C(C#N)=C(N)Oc2c1c(-c1ccccc1)nn2-c1ccccc1` (stereo not drawn), for which the inhibition was -0.56%.

As to `COc1ccc2c(c1)c(=Cc1ccc(N(C)C)cc1)c1cc(-c3ccccc3)[n+](C)n12`, the inhibition was 9.49%.

Turning to `CCN1C(=O)c2cccc3c(N)ccc1c23`, the inhibition was 8.24%.

As for `O=C(NC1CCCCC1)N1CCc2[nH]c3ccccc3c2C1`, the inhibition was 7.01%.

For the compound `COc1ccccc1CN1CCN(C(c2ccccc2)c2ccccc2)CC1`, the inhibition is 3.64%.

Regarding `CC1=NN(c2ccc(Cl)c(C(=O)O)c2)C(=O)/C1=C/c1ccc(-c2ccccc2[N+](=O)[O-])o1`, the inhibition was -34.7%.

In the case of `COCCn1nnnc1C(c1cc2ccc(OC)cc2[nH]c1=O)N1CCc2ccccc2C1` (stereo not drawn), the inhibition is -0.83%.

As to `CCOC(=O)N1CCC(c2cc(=O)n(-c3ccccc3)[nH]2)CC1`, the inhibition is 0.79%.

`Cc1ccc(C(=O)Nc2c(-c3ccccc3)[nH][nH]c2=O)cc1`: the inhibition is 12.1%.

Consider `Oc1c(C=Nc2cccc3nsnc23)ccc2ccccc12`, for which the inhibition is 41.4% (active).

Take `Cc1ccc(OCCCCc2c(C)n[nH]c2C)cc1`: the inhibition was 2.05%.

On to `CC1CCCC(NC(=O)c2cc(-c3ccncc3)nc3ccccc23)C1C` (stereo not drawn), for which the inhibition was -1.39%.

In the case of `CC(=O)N(C1=C(Cl)C(=O)c2ccccc2C1=O)c1ccc(C(=O)O)cc1`, the inhibition was 59.3% (active).

As to `CCN(CC)CCCC(C)n1c2nc(=O)[nH]c(=O)c-2nc2cc(Cl)ccc21` (stereo not drawn), the inhibition was 52.2% (active).

As to `Cn1nc(N)c2ncc(C(Cl)(Cl)Cl)nc21`, the inhibition was 2.05%.

On to `CCOC(=O)c1ccc(Nc2cc3ccccc3c(=O)[nH]2)cc1`, for which the inhibition was 32.7% (active).

With `Nn1cnnc1N/N=C/c1cc([N+](=O)[O-])c(Cl)cc1Cl`, the inhibition was -5.21%.

Turning to `O=C(OCC(=O)N1CCN(c2ccccc2)CC1)c1ccc([N+](=O)[O-])s1`, the inhibition was 10.4%.

In the case of `CCCCNC(=O)CCn1nc(-c2ccc(Cl)cc2)ccc1=O`, the inhibition was -5.6%.

For the compound `CN(C)c1ccc(N/C=C/C(=O)C(F)(F)F)cc1`, the inhibition is -9.4%.

As for `CCCCCCCCc1c(O)nc(-n2[nH]c(C)c(CCO)c2=O)[nH]c1=O`, the inhibition is 27.3% (active).

Regarding `O=c1oc2ccccc2c(CNc2ccccc2)c1[N+](=O)[O-]`, the inhibition was 11.7%.

Take `CCSc1nnc(SCC(=O)NNC(=O)c2ccccc2F)s1`: the inhibition is -14.1%.

Regarding `O=C(NC1=CC(=O)c2ccccc2C1=O)c1ccccc1`, the inhibition was 60.1% (active).

As to `COc1cc(NC(=O)COC(=O)c2ccc([N+](=O)[O-])s2)cc(OC)c1OC`, the inhibition was 35.1% (active).

On to `CN1c2ccc(C=O)c3c(C=O)ccc(c23)N(C)C1(C)C`, for which the inhibition is 21%.

In the case of `Cc1[nH][nH]c(=O)c1C(c1ccc(-c2ccc(Cl)cc2)o1)c1c(C)[nH][nH]c1=O`, the inhibition was 20.6%.
